HCMV inh = human cytomegalovirus inhibition | activity change, negative = inhibition, % at 57.5 µM | AID 1259415 | HFF cells, HCMV-luciferase reporter, 72 h; active compounds read low | hit rate 4.5% among 410,000; in the data active means activity change below about -60%; inconclusive means no clear call, values can overlap the other calls; inactive means above about -39%
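Screen run at 2 compound doses on HFFs infected with reporter HCMV, MOI 1 PFU/cell. Luciferase activity from cell lysates at 72 h post infection gave inhibition relative to buffer-only and Salinomycin wells.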
Vaccinia mCherry = vaccinia inhibition (mCherry reporter); Vaccinia virus mCherry reporter infection, fluorescence; Potency, µM (series often up to 36.5 µM), without a hit: top-dose activity change, negative = inhibition, actives largely listed as inhibitors; hit rate 0.63% among 310,000; AID 720579; calls by dose curve; tested in A549 cells; further: potency means the concentration at half of the fitted maximal effect; nearly all actives have a fitted effect of over 35% in size
Vaccinia Venus = inhibitors of vaccinia virus (Venus reporter) | Vaccinia virus Venus reporter expression, fluorescence | Potency, µM (doses to about 36.5 µM), without a hit: at the top dose activity change, negative = inhibition, usual class: inhibitors | hit rate 0.46% among 330,000 | AID 720580; calls by dose curve; tested in A549 cells; further: potency means the concentration at half of the fitted maximal effect; nearly all actives have a fitted effect of over 30% in size
Tb PYK inh = T. brucei pyruvate kinase inhibition. Q57TT1. TbPYK enzyme, Kinase-Glo Plus ATP luminescence, 45 min. Potency, µM (titrated, usually from 76.8 µM), without a hit: at the highest dose activity, negative = inhibition, usual class: inhibitors. hit rate 0.12% among 410,000. AID 624173; further: potency means the concentration at half of the fitted maximal effect; nearly all actives have a fitted effect of over 50% in size
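Enzyme and substrate buffer are dispensed first and compound is pin-transferred. ADP at 130 uM final then starts the reaction, which runs 45 min at room temperature. Detection reagent is added for 10 min before luminescence is imaged.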
LmPK inhibitor = LmPK (Leishmania mexicana) enzyme inhibition; Q27686; purified LmPK, Kinase-Glo ATP luminescence, 1 h; Potency, µM (series often up to 57.5 µM), for the others: top-dose activity change, negative = inhibition, actives largely listed as inhibitors; hit rate 0.37% among 290,000; AID 1721; further: potency means the concentration at half of the fitted maximal effect
Target sequence (Q27686 whole entry, looked up): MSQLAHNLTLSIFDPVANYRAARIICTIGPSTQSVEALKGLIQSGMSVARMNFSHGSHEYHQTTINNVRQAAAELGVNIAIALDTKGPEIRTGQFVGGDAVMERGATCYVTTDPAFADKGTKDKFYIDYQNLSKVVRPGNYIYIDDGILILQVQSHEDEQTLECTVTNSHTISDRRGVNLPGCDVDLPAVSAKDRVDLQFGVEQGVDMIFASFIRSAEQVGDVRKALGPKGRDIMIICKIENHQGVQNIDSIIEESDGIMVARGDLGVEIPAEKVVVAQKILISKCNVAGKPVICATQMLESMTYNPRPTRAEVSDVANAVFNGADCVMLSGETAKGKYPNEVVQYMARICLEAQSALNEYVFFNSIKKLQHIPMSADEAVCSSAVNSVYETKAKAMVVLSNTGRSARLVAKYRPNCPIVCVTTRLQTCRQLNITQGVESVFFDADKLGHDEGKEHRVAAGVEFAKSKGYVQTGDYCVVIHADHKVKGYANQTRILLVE
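0.1 nM LmPK, 0.5 mM PEP, 0.1 mM ADP; 50 mM imidazole pH 7.2, 7 mM MgCl2, 50 mM KCl; 1 h RT. Kinase-Glo luminescence readout, normalized to no-enzyme (full inhibition) and uninhibited wells.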
* = called active by the depositor; i = inactive; ? = inconclusive; / = not tested or not shown. A selection: hits, their analogues and other compounds. The true share with any hit is near 5%. Unless noted, the call rests on the fitted dose curve; in most records, active means well fitted curve in the direction sought with a large enough effect; inconclusive means small, poorly fitted or top-dose-only effect, or another doubt; inactive means no such curve, though single readings can be large; an effect the other way counts as inactive or inconclusive. On the % scale 0 is the no-effect control and ±100 the full control effect.

SMILES	HCMV inh	Vaccinia mCherry	Vaccinia Venus	Tb PYK inh	LmPK inhibitor
COc1cccc2cc(C(=O)CC3(O)C(=O)N(Cc4ccccc4)c4ccccc43)c(=O)oc12 (stereo unspecified)	?	/	/	-1.4%	1.4%
COC(=O)c1cn(C(=O)c2ccccc2Cl)c2ccccc12	-64.1*	-8.9%	-11.7%	-1.8%	-0.6%
COc1cc(-c2nnc(NC(=O)CCS(=O)(=O)c3ccc(F)cc3)o2)cc(OC)c1OC	11.5	?	?	-0.4%	/
Cc1ccc(CCNC(=O)c2ccc(CSc3nc4ccncc4n3Cc3ccc(F)cc3)cc2)cc1	-69.6*	-14.0%	-20.8%	3.9%	/
CCCCN(CC)CCNC(=O)CCn1cnc2onc(-c3ccc(F)cc3)c2c1=O	-35.8	6.2%	7.5%	5.6%	/
Cc1ccc(N2CC(C(=O)NC3CC3)CC2=O)cc1 (stereo unspecified)	11.9	-5.0%	4.6%	-3.3%	-4.2%
CC(=O)Nc1ccc(N2N=C(C)C(N=Nc3ccccc3)C2=O)cc1 (stereo unspecified)	-101.4*	/	/	4.2%	1.9%
CC(C)(C)NCC(=Cc1ccccc1)C(=O)c1ccccc1	-97.6*	10µM*	?	-1.8%	/
CCN1CCN(c2cc(C(C)(C)C)nc3c(-c4ccccc4)c(C)nn23)CC1	-74.9*	-24.7%	-14.2%	0.8%	6.8%
Cc1sc2ncnc(NCc3cccnc3)c2c1C	-61.1*	i	-14.1%	-0.2%	-1.1%
CN(c1ccccc1)S(=O)(=O)c1cccc(NC(=O)C2CCCO2)c1 (stereo unspecified)	-62.3*	-14.1%	-18.7%	-2.6%	/
C[C@@H]1CN([C@H](C)CO)C(=O)CCCn2nncc2CO[C@@H]1CN(C)C(=O)C1CCCCC1	-5.6	-1.6%	-3.1%	-5.6%	/
CCOc1cc(CNCCc2ccc(S(N)(=O)=O)cc2)ccc1OCc1ccccc1	?	/	/	5.0%	2.9%
O=C(NCC(=O)N1CCN(Cc2ccccc2)CC1)c1ccccc1Cl	10.6	i	-4.9%	4.6%	/
C[n+]1ccccc1N1CCN(c2ccccc2Cl)CC1	-15.7	-21.9%	-19.6%	-16.3%	2.0%
COCCN(C(=O)CCC(=O)Nc1cc(C)on1)C(C(=O)NC(C)(C)C)c1ccccc1Cl (stereo unspecified)	-62.5*	i	-10.7%	0.4%	0.3%
Cc1cc(NC(=O)c2ccc(NC(=O)C3CCCO3)cc2)ccc1Br (stereo unspecified)	-73.6*	/	/	-14.0%	5.0%
Cc1ccc(C=C2C(=O)c3ccccc3C2=O)s1	1.2	1.8%	6.6%	-28.1%	12.6µM*
CC1=CC(C)(C)Nc2ccc(OC(=O)C(C)N3C(=O)c4ccccc4C3=O)cc21 (stereo unspecified)	-73.7*	/	/	1.4%	7.0%
Cc1c(Cl)cccc1NS(=O)(=O)c1ccc(-c2cnc(C3CC3)o2)cc1	-80.1*	?	-24.8%	6.9%	/
CN(C)CCNC(=O)c1cccc(-c2cc(NC=O)c3ncc(-c4cccc(C(F)(F)F)c4)n3c2)c1	-61.5*	?	?	-0.5%	/
COC(=O)c1sc(N2C(=O)c3oc4ccc(C)cc4c(=O)c3C2c2ccc(O)c(OC)c2)nc1C (stereo unspecified)	7.7	-16.1%	-9.9%	0.0%	/
Cc1ccc2nc(N(Cc3cccnc3)C(=O)Cc3ccccc3)sc2c1	48.2	i	-7.4%	0.0%	/
Cc1c(C(=O)OCC(=O)NCC2CCCO2)oc2ccccc12 (stereo unspecified)	32.3	i	-3.1%	-7.3%	/
Brc1ccc(/C=N/Nc2nc3ccccc3o2)cc1	-9.3	/	/	1.5%	2.7%
SMILES	HCMV inh	Vaccinia mCherry	Vaccinia Venus	Tb PYK inh	LmPK inhibitor
CN1CCN(CCCNC(=O)CN2C(=O)COc3ccccc32)CC1	4.5	-15.0%	-13.6%	3.2%	-2.9%
CC(C)N1CC(C(=O)O)CC1=O (stereo unspecified)	34.2	i	-11.0%	4.5%	-6.4%
COCCNC(=O)C1(C)CCN(C(=O)c2ccc(F)c(C)c2)C1 (stereo unspecified)	-21.8	13.9%	-3.3%	-13.6%	/
COc1cccc(-n2c(/C=C/c3ccccn3)nc3ccccc3c2=O)c1	?	-11.2%	-9.8%	-4.4%	1.2%
CC(C)(C)NC(=O)COC(=O)c1cc(F)c(F)cc1Cl	30.0	-15.6%	-15.3%	0.0%	-0.3%
NC(=O)c1nsc(C(=O)N(Cc2ccco2)C(C(=O)NCc2ccc(F)cc2)c2ccc(O)cc2)c1N (stereo unspecified)	-28.9	-15.2%	-6.1%	-0.8%	1.7%
CCOC(=O)N1CCc2c(sc(NCc3sccc3C)c2C(=O)Nc2ccc(OC)cc2OC)C1	-85.2*	-7.9%	-0.2%	?	/

Screens: PubChem, National Center for Advancing Translational Sciences (NCATS)
